Several values for one entry are separate records, joined by “and”; a condition that tells them apart may be missing. Equal values may be shown once. Results filed as inconclusive are left out. A number with no mark means an inactive call. Activity calls are given as the source filed them. Calls follow the shape of the dose curve; as a rule, active = well fitted cell-killing curve with a large enough effect; inconclusive = small, poorly fitted or top-dose-only effect, or effect the other way; inactive = no such curve, though single readings can be large or run the other way.
% is scaled to controls: 0 for no effect and ±100 for the full control effect; potency is read from the fitted curve at half-maximal effect.

The assay in a line: Cell Viability qHTS for small molecule stabilizers of the endoplasmic reticulum resident proteome (AID 1508629).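 Also: compound exposure about 46 h in total before the viability read.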 Particulars: cell viability counter-screen, 100 nM thapsigargin for final 4 h. From the text: Assay Provider: Brandon K. Harvey Ph.D.
National Institute on Drug Abuse, National Institutes of Health, Baltimore, MD
Endoplasmic reticulum (ER) dysregulation is associated with human pathologies including neurodegenerative, cardiovascular, muscular, and diabetic conditions. Maintenance of ER calcium is critical for functions of the ER and its depletion can lead to loss of ER resident proteins, in a process termed exodosis. Therapeutic compounds capable of attenuating the redistribution of ER proteins under pathological conditions may slow or stop disease progression. To identify such compounds, we performed a quantitative high-throughput screen (qHTS) using the SERCaMP assay, which monitors secretion of ER resident proteins triggered by calcium depletion.
SERCaMP was initially developed as a reporter of ER calcium homeostasis using a Gaussia luciferase with a modified signal peptide and carboxy-terminus (GLuc-SERCaMP), modifications that confer secretion of the reporter in response to ER calcium depletion (Henderson et al., 2014). The assay was used to screen 9,501 compounds, including a collection of drugs approved by the FDA (US), EMA (EU), NHI (Japan), and HC (Canada) regulatory agencies (Huang et al., 2011). Since the SERCaMP reporter reflects the exodosis phenomenon (Trychta et al., 2018a), compounds identified in the screen have the potential to prevent exodosis by different mechanisms such as stabilizing ER calcium or augmenting ERS retrieval.
1. Henderson, M.J., Wires, E.S., Trychta, K.A., Richie, C.T., and Harvey, B.K. (2014). SERCaMP: a carboxy-terminal protein modification that enables monitoring of ER calcium homeostasis. Mol Biol Cell 25, 2828-2839.
2. Huang, R., Southall, N., Wang, Y., Yasgar, A., Shinn, P., Jadhav, A., Nguyen, D.T., and Austin, C.P. (2011). The NCGC pharmaceutical collection: a comprehensive resource of clinically approved drugs enabling repurposing and chemical genomics. Sci Transl Med 3, 80ps16.
3. Trychta, K.A., Back, S., Henderson, M.J., and Harvey, B.K. (2018a). KDEL Receptors Are Differentially Regulated to Maintain the ER Proteome under Calcium Deficiency. Cell Rep 25, 1829-1840 e1826.
SEQUENCE No. (1, 2, 3, etc.); […] (e.g., Cells, Incubation, Reagent, etc.); VALUE and DESCRIPTION.
1; Reagent; 5 uL; 1000 SH-SY5Y cells per wells
3; Compound; 23 nL; Control inhibitor / compound library
5; Reagent; 100 nM; Thapsigargin
7; Reagent; 5 uL; CellTiter-Glo (Promega)
8; Time; 10 min; room temperature
9; Detection; Luminescence; ViewLux imaging system
NOTES (numbers refer to sequence above)
1; SH-SY5Y human neuroblastoma cells stably expressing GLuc-SERCaMP (SH-SY5Y-GLuc-ASARTDL) cells were seeded in 1,536 well white tissue culture treated plates (Corning, Cat# 7464) in DMEM-high glucose-sodium pyruvate (ThermoFisher Scientific, Cat #10569) supplemented with 10% bovine growth serum (Hyclone), 10 U/ml penicillin (Gibco), 10 ug/ml streptomycin (Gibco), and 20 mM HEPES.
2; Assay plates were incubated for 5 hr at 37C in a humidified incubator containing 5% CO2.
3; qHTS libraries (23 nl, final concentrations of 1.53 uM, 7.67 uM, 38.3 uM) or controls (neutral control: DMSO, positive control: dantrolene) were added using a Kalypsis pin-tool Robotic System equipped with 1536 pinheads.
4; Cells were then incubated for 42 hours at 37C, 5% CO2.
5; Thapsigargin was added at 100 nM to deplete ER calcium stores.
6; Cells were incubated for 4 hr (37C, 5% CO2).
7; Cell viability was measured using the CellTiter-Glo Luminescent Cell Viability Assay (Promega). Briefly, an equal volume of reagent was added to each well. Plates were rotated for 2 min.
8; Assay plates were incubated for 10 min at room temperature.
9; Luminescence was measured using a ViewLux CCD imaging system (Perkin Elmer) equipped with clear filters.
Background: In qHTS, concentration-response curves come from the screen itself.
For the compound `c1ccc2c(CN3CCNCC3)cccc2c1`, the max response is 15%.

With `C[C@H]1CCCC=CC2C[C@H](O)C[C@@H]2[C@H](O)C=CC(=O)O1` (stereo partly specified), the Potency is 70.8 nM (active).

Regarding `Nc1ccc(Cl)cc1N`, the max response is 1.89%.

With `Clc1ccc(C(c2ccc(Cl)cc2)n2cc[n+](CC(OCc3ccc(Cl)cc3Cl)c3ccc(Cl)cc3Cl)c2)cc1` (stereo unspecified), the max response is -14.7%.

Consider `CNCCc1ccc(O)c(O)c1`, for which the max response is 11.4%.

For the compound `Nc1ccc(N=Nc2ccccc2)cc1`, the max response was 1.98%.

Take `O=[N+]([O-])c1c2ccccc2cc2ccccc12`: the max response was -4.03%.

In the case of `Nc1c(Cl)c(Cl)c(Cl)c(Cl)c1Cl`, the max response is 1.55%.

In the case of `CC=C(C)C(=O)O[C@H]1C(C)=C2[C@@H]3OC(=O)[C@@](C)(O)[C@@]3(O)[C@@H](OC(=O)CCC)C[C@](C)(OC(C)=O)[C@@H]2[C@@H]1OC(=O)CCCCCCC`, the Potency is 282 nM (active).

Consider `C/C=C(/C)C(=O)O[C@H]1C(C)=C2[C@H]([C@@H]1OC(=O)CCCCCCC)[C@@](C)(OC(C)=O)C[C@H](OC(=O)CCC)[C@@]1(O)[C@H]2OC(=O)[C@@]1(C)O`, for which the Potency is 251 nM (active) and 224 nM (active).

Regarding `NC1CCc2cc(O)c(O)cc2C1` (stereo unspecified), the max response is 25.8%.
